From PubChem BioAssay
VACV mCherry inh: inhibitors of vaccinia virus infection (mCherry reporter signal); Vaccinia virus mCherry reporter infection, fluorescence; Potency, µM (highest dose often 36.5 µM), usual class: inhibitors; hit rate 0.63% among 310,000; AID 720579; calls by dose curve; tested in A549 cells; note: nearly all actives have a fitted effect of over 35% in size
AMA1-RON2 inh: AMA1-RON2 (P. falciparum) interaction inhibition. AlphaScreen AMA1-biotinylated RON2 peptide binding. Potency, µM (series often up to 58.2 µM), actives largely listed as inhibitors. hit rate 0.2% among 360,000. AID 720542; note: nearly all actives have a fitted effect of over 45% in size
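AMA1 (3D7) with his tag at 25 nM final met compounds first, then biotinylated RON2 peptide at 25 nM; detection used donor plus acceptor beads, 10 µg/mL apiece, read by AlphaScreen after 30 min at room temperature.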
Vaccinia Venus: inhibitors of vaccinia virus (Venus reporter). Vaccinia virus Venus reporter expression, fluorescence. Potency, µM (doses to about 36.5 µM), actives largely listed as inhibitors. hit rate 0.46% among 330,000; calls by dose curve; tested in A549 cells; note: nearly all actives have a fitted effect of over 30% in size
Pf growth 48h: inhibits P. falciparum growth in the first generation, 48 h. AID 504832. Potency, µM (highest dose often 28.7 µM), most hits filed as inhibitors. hit rate 5.9% among 310,000. P. falciparum luciferase growth in erythrocytes, 48 h
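Parasite viability was followed by luminescence of a genomically integrated firefly luciferase. Cultures held 0.1% parasitemia at 2% hematocrit (final), incubated under 5% CO2 at 37 C.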
Pf growth 96h: inhibits malaria parasite growth, 96 h; AID 504834; Potency, µM (top dose mostly 28.7 µM), usual class: inhibitors; P. falciparum luciferase reporter growth, 96 h; hit rate 6.9% among 320,000
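Erythrocytes infected with luciferase-expressing P. falciparum were dispensed at 2% hematocrit and 0.05% parasitemia (final), then incubated with compounds 96 hours at 37 C in 5% CO2. Luminescence after detection reagent addition reported growth.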
A number is an active result; i = inactive; ? = inconclusive; nt = no result given; [ ] = another dose, or the depositor's remark. Only some compounds are listed: those with a hit (about 8.7% of all), similar ones and a draw of the others. Unless noted, calls come from the whole dose curve; as a rule, active = well fitted curve in the direction sought with a large enough effect; inconclusive = small, poorly fitted or top-dose-only effect, or another doubt; inactive = no such curve, though single readings can be large; an effect the other way counts as inactive or inconclusive.

SMILES	VACV mCherry inh	AMA1-RON2 inh	Vaccinia Venus	Pf growth 48h	Pf growth 96h
O=C(c1ccc2c(=O)n3c(nc2c1)CCCCC3)N1CCN(C(c2ccccc2)c2ccccc2)CC1	nt	i	nt	nt	1.9µM
O=C(CCCn1c(SCc2ccccc2F)nc2ccccc2c1=O)NCC1CCCO1 (stereo not given)	i	i	i	6.6µM	i
COc1cccc(C2=CC(c3ccc(N(C)C)cc3)n3nnnc3N2)c1 (stereo not given)	?	i	i	i	i
O=C(Nc1ccc(N2CCCC2)cc1)c1cccc(-c2cc3ccccc3oc2=O)c1	i	i[11.6 µM]	i	i	0.41µM
CCOc1ccc(NC(=O)CCn2c(=O)c3cccn3c3cccnc32)cc1	i	nt	i	nt	nt
Cc1ccc(S(=O)(=O)N2CCN(C(=O)c3ccc(N4CCC(C)CC4)c([N+](=O)[O-])c3)CC2)cc1	?	i[11.6 µM]	i	nt	nt
CN1C(=O)/C(=C2\SC(N)=NC2=O)c2ccccc21	i	i	i	nt	i
Nc1ccc(Br)c2cccnc12	i	i	i	i	i
O=C(CSc1ncccn1)NCc1ccc2c(c1)OCO2	i	i	i	i	?
COC(=O)C1CCN(C(=O)c2cc3c(=O)n4cccc(C)c4nc3n2Cc2ccccc2)CC1	?	i	?	5.86µM	4.15µM
C=CCN(CC=C)S(=O)(=O)c1ccc(C(=O)Nc2nnc(CSC)o2)cc1	?	i	i	11.7µM	?
Cc1ccc(O)c(-c2cc(C(F)(F)C(F)F)nc(-c3ccccc3)n2)c1	nt	i	i	?	8.3µM
O=C(O)/C=C/C(=O)Nc1ccc(O)cc1	nt	i	nt	i	10.4µM
CN(CC(=O)NCc1ccccc1Cl)S(=O)(=O)c1ccc2c(c1)c(=O)n(C)c(=O)n2C	i	nt	i	nt	nt
Cc1cc(-c2c(C)[nH]n(-c3ccccc3)c2=O)n(-c2ccccc2)n1	nt	i	nt	i	i
Cc1c(OC(C)C(=O)NCCCN2CCOCC2)ccc2c1oc(=O)c1ccccc12 (stereo not given)	i	i	i	?	?
CCc1cc(-c2n[nH]c(C)c2-c2nc3ccccc3s2)c(O)cc1OCC(=O)NN	i	i	i	5.22µM	i
COc1ccc(-c2cc(C(F)(F)F)nc(SCCC(=O)Nc3ccc(F)cc3F)n2)cc1	i	nt	i	nt	nt
COc1cccc(NC(=O)CCSc2ccc3ccccc3n2)c1	i	i	i	i	6.6µM
COC(=O)c1c(OCc2ccccn2)cc(=O)n2c1CCN(Cc1cccc(C(F)(F)F)c1)CC2	i	nt	i	nt	nt
CCOC(=O)N1CCC(NC(=O)CSCc2nc(-c3cccc(OC)c3)oc2C)CC1	nt	i	nt	i	?
O=C(OC1CCOC1=O)c1ccccc1C(=O)c1ccc(Cl)c([N+](=O)[O-])c1 (stereo not given)	nt	i	nt	?	i
COc1ccccc1-c1ccc(SCc2cccc(C)c2)nn1	i	i	i	10µM	12µM
CCOc1cccc2sc(NC(=O)c3ccc(Br)s3)nc12	i	i	i	nt	7.4µM
Cc1ccc(NC(=S)/C(=C(\[O-])c2ccc(F)cc2)[n+]2ccccc2)cc1	i	i	i	i	i
SMILES	VACV mCherry inh	AMA1-RON2 inh	Vaccinia Venus	Pf growth 48h	Pf growth 96h
Cc1cccc(CN2CCN(CC(=O)NCCc3ccc(Cl)cc3)C2=O)c1	i	nt	i	nt	nt
CC(=O)Nc1sc(N/N=C/c2ccccc2F)nc1-c1ccc(C)cc1	nt	i	nt	8.3µM	?
CN1CCN(c2ccc(CNC(=O)c3cccc4c(-c5ccc(F)c(F)c5)coc34)cc2)CC1	?	14µM	?	nt	nt
COc1ccc(NC2CCCN(C(=O)c3ccc(C(C)=O)cc3)C2)cc1 (stereo not given)	nt	i	nt	i	i
O=C(O)C1C2C=CC(O2)C1C(=O)Nc1ccccc1C(F)(F)F (stereo not given)	nt	i	i	nt	i
COc1ccc(S(=O)(=O)NN(C)C(=O)c2nn(-c3ccccc3)ccc2=O)cc1	i	i	i	?	5.9µM
Cc1cccc(N2C(=O)c3cccc4c(N(C)CCO)ccc(c34)C2=O)c1	i	i	i	?	5.86µM
CN1CCN(S(=O)(=O)c2cccc(C(=O)N(Cc3nnc(-c4ccccc4Cl)o3)C3CC3)c2)CC1	i	i	i	?	14.7µM
C[C@@H]1C[C@H]2[C@@H]3CCC4=CC(=O)C=C[C@]4(C)[C@@]3(F)[C@@H](O)C[C@]2(C)[C@H]1C(=O)CO	i	i	i	?	9.28µM
COc1ccc(N=C2C(=O)N3c4c(cccc42)C(C)=CC3(C)C)cc1	i	i	i	?	12µM
C[C@H](NC(=O)c1[nH]cnc1C(=O)Nc1ccc(CNC(=O)OC(C)(C)C)cc1)C(=O)OCc1ccccc1	?	i	i	9.28µM	i
CCOC(=O)c1c(-c2ccc(C)o2)csc1NC(=O)CN1CCCCC1	i	i	i	?	?
O=C(O)c1ccc(COc2ccc(CO)cc2Cl)cc1	i	i	i	i	i
COc1ccc(C)cc1S(=O)(=O)Nc1cccnc1	nt	i	nt	i	6.57µM
Cc1ccc2cc(CCNC(=O)C(C)C)c(=O)[nH]c2c1	i	i	i	i	i
COCCn1c(C)cc(O)c(C(c2ccccc2)N2CCN(c3ccccc3F)CC2)c1=O (stereo not given)	i	nt	i	nt	nt
O=C(O)c1cccc(COc2ccc(CO)cc2Cl)c1	i	i	i	0.21µM	?
COc1ccc(C)cc1NC(=O)C1CCCN(S(=O)(=O)c2cnc[nH]2)C1 (stereo not given)	i	i	i	nt	12µM
O=C(OCC(=O)N1CCc2ccccc21)c1c2c(nc3ccccc13)CCCCC2	i	i	i	4.7µM	i
COc1ccc(N(CC(=O)NC2CCCC2)C(=O)Cn2nnc(-c3ccc(F)cc3)n2)cc1OC	nt	i	nt	?	i
Cn1nc(C(F)(F)F)c(/C=N/OC(=O)c2ccccc2Cl)c1SCc1ccccc1Cl	nt	i	nt	13µM	?
Cc1cc(C)nc(NS(=O)(=O)c2ccc(NC(=O)c3ccccc3O)cc2)n1	i	nt	i	nt	nt
COc1cccc(Nc2ccc(C(=O)O)cc2[N+](=O)[O-])c1	nt	i	nt	i	i
CN(C)c1ccc(CNC(=O)c2ccc(NC(=O)N3CCCCc4ccccc43)cc2)cc1	i	nt	i	nt	nt
CNc1nc(NCc2ccccc2)c2ccccc2n1	i	i	i	1.2µM	?
SMILES	VACV mCherry inh	AMA1-RON2 inh	Vaccinia Venus	Pf growth 48h	Pf growth 96h
Cc1cccc(NC(=S)Nc2cccc3ccccc23)c1	?	i	i	10.4µM	?
CN1C(=O)/C(=C2\SC(N3CCCCCC3)=NC2=O)c2ccccc21	nt	i	nt	nt	4.15µM
c1ccc(-c2sc3ccccc3c2-c2ccc(OCCN3CCCC3)cc2)cc1	?	i	14µM	nt	nt
CCN(CC)CCCN1C(=O)C(=O)/C(=C(/O)c2ccc3c(c2)CC(C)O3)C1c1cccnc1 (stereo not given)	nt	nt	nt	i	1.47µM
O=C(C1CCCN(S(=O)(=O)c2cccc3nonc23)C1)N1CCN(c2cccc(C(F)(F)F)c2)CC1 (stereo not given)	i	nt	i	nt	nt
COc1cc(N)c(N)cc1OC	i	nt	i	nt	nt
CCN1CCN(Cc2c(O)ccc3c2O/C(=C\C=C\c2ccccc2OC)C3=O)CC1	i	i[11.6 µM]	i	2.9µM	4.1µM
